C1s inh – complement C1s protease inhibitors, primary screen, biochemical, 10-compound mixtures | purified C1s, fluorogenic AMC substrate, pooled mixtures | 62,000 tested, 0.16% active | Complement C1s subcomponent (Homo sapiens), P09871 | mean inhibition % of two 10-compound mixtures (active compounds read high), % at 5 µM (by protocol);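 active = inhibition above 20% in each of the two 10-compound mixture wells holding the compound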;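 note: 0% = enzyme wells lacking compound mixture and 100% = no-enzyme blank wells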
Target sequence (P09871 16-437 limits assumed): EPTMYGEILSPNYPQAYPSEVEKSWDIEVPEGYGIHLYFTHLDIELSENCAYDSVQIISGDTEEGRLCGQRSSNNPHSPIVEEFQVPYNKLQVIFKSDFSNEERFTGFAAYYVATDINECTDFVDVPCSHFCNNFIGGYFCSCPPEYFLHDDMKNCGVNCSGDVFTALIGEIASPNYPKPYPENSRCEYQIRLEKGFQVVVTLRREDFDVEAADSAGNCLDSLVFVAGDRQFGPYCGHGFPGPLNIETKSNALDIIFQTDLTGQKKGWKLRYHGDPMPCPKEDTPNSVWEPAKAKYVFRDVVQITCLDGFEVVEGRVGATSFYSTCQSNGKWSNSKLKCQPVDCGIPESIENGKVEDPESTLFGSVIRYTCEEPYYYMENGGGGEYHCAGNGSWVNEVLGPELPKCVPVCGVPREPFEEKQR
Target sequence (P09871 438-688 limits assumed): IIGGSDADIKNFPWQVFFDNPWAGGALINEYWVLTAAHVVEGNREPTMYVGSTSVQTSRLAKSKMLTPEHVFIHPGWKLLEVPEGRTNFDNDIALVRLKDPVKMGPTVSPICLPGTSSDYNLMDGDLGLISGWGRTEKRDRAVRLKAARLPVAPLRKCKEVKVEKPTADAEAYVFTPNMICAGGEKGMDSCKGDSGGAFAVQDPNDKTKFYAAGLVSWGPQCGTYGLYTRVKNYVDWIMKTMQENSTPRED
FXIIa inh mix – human factor XIIa inhibitors, primary screen, biochemical, pooled compound mixtures, fluorogenic substrate; inhibition, % at 5 µM; purified FXIIa; AID 684, 2007; 62,000 tested, 0.2% active; Coagulation factor XII (Homo sapiens), P00748;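 note: 0% = enzyme without compound and 100% = no enzyme blank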
FXIa inh mix – FXIa protease inhibitors in compound pools, primary screen, biochemical, 10-compound mixtures; Coagulation factor XI (Homo sapiens), P03951; purified FXIa, fluorogenic substrate, pooled mixtures; inhibition, % at 5 µM; 62,000 tested, 0.19% active; AID 680, 2007;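 note: each value is inhibition by a whole ten-compound pool holding the compound; 0% = enzyme with no mixture and 100% = wells lacking enzyme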
Cathepsin G inh – human cathepsin G inhibitors, primary screen, biochemical, pooled compound mixtures, AMC fluorescence | purified enzyme, AMC-tetrapeptide fluorescence | inhibition, % at 5 µM (by protocol) | 62,000 tested, 0.2% active;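 active = inhibition above 20% in each of the two mixture wells holding the compound; inactive = inhibition of 20% or less in either well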;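 note: 0% = enzyme control without mixture and 100% = blank lacking enzyme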
Starred values were filed as active, the others as inactive; . = no result given. This is a sample that favours compounds with a hit; in the whole collection about 0.5% have one here. Cut-off read from the data, not from the text of the source, unless noted: active = inhibition above about 20% (passing the limit was not always enough); inactive = the rest.

SMILES	C1s inh	FXIIa inh mix	FXIa inh mix	Cathepsin G inh
O=C(CSc1ncn[nH]1)Nc1ccc(Cl)c(Cl)c1	-39	10	2	-4
O=C(NC1CCCCC1)c1noc2c1CCCCC2	-25	-1	-14	3
COC(=O)CSc1nnc(CNC(=O)Cc2ccccc2)n1C	-4	9	26*	3
CCOC(=O)CCc1nc2ccccc2[nH]1	-18	0	-2	-10
CCOC(=O)C1CCCN(C(=O)c2ccc3c(c2)NC(=O)C(N2CCOCC2)S3)C1 (configuration not stated)	-15	2	-5	5
c1ccc(Cn2ncc3c(N4CCCCC4)ncnc32)cc1	-34	11	2	5
COc1ccc2[nH]c(=O)c(CN(Cc3nnnn3Cc3ccc(F)cc3)CC3CCCO3)cc2c1 (configuration not stated)	-20	21*	6	-5
CC(=O)Nc1ccc(Cl)cc1C(=O)O	4	5	12	1
Cc1ccc(-c2nn3c(C)nnc3s2)cc1NC(=O)c1ccc(OC(C)C)cc1	-11	2	22*	7
CN(Cc1ccccc1)C(=O)CSc1nnc(-c2ccco2)n1-c1ccccc1	-58	6	-19	-21
COc1ccccc1-c1cc(C(=O)NCc2ccc(F)cc2)no1	44	5	11	.
C[C@H](CS)C(=O)N1CCC[C@H]1C(=O)O	-3	-17	9	0
O=C(O)COCc1nc2ccccc2[nH]1	22*	-11	10	14
O=C(Nc1nc(-c2nc3ccccc3s2)cs1)c1ccco1	-47	8	1	5
COc1ccc(CC(=O)OCc2cc3ccccc3[nH]c2=O)cc1	67*	13	-3	-9
COCC(C)NC(=O)c1noc2c1CCc1cc(OC)ccc1-2 (configuration not stated)	12	0	6	39*
CCCN1C(=O)c2cc(C(=O)NC3CCCCCC3)ccc2C1O (configuration not stated)	-16	10	5	-1
COc1ccc(CCNC(=O)c2cc(-c3ccccc3)on2)cc1OC	7	47*	7	9
COc1ccccc1-c1cc(C(=O)NCc2ccc(Cl)cc2)no1	-10	4	3	46*
COc1cc2cc(C(c3nnnn3C3CCCCC3)N(C)C3CCCCC3)c(=O)[nH]c2cc1OC (configuration not stated)	-8	-18	-1	-1
CCN=C1SCC(=O)N1c1ccc(OC)cc1	-2	5	1	5
CCOC(=O)C(C)On1c(SC(C)C(=O)OCC)nc2ccccc2c1=O (configuration not stated)	-7	49*	12	1
CCOC(=O)C(NC(C)=O)(Nc1ccc(S(=O)(=O)Nc2cc(C)nc(C)n2)cc1)C(F)(F)F (configuration not stated)	14	0	2	29
Nc1cc(N)nc(SCCOc2ccccc2)n1	-74	7	-10	-13
COc1cccc(-c2cc(C(=O)NCCN3CCOCC3)no2)c1	1	0	4	6
SMILES	C1s inh	FXIIa inh mix	FXIa inh mix	Cathepsin G inh
COc1cccc(C2NC(=O)NC(C)=C2C(=O)Nc2cccc(C)c2C)c1 (configuration not stated)	15	21*	5	12
O=C(NCc1ccco1)c1noc2c1CCCCC2	0	8	0	0
COc1ccccc1N=Cc1nc(-c2ccccc2)oc1OC(C)=O	9	6	50*	26*
CCOC(=O)CSc1nnc(CNC(=O)Cc2ccccc2)n1C	-19	13	26	-4
COc1ccccc1NC(=O)CSc1nnc(-c2ccccn2)n1Cc1ccco1	28	3	50*	31*
O=C(NCc1ccc2c(c1)OCO2)c1cccc(N2CCCC2=O)c1	15	27*	5	11
CCOc1ccc(S(=O)(=O)N(CC(=O)O)c2ccc(C)cc2)cc1	3	48*	-1	3
CCC12CCCN3CCC4(C(=C(C(=O)OC)C1)Nc1ccccc14)C32 (configuration not stated)	4	0	6	0
Cn1c(=O)n(C)c2cc(C(N)=O)ccc21	16	32*	2	14
c1cncc(-c2nc3ccccc3o2)c1	1	11	-4	7
Cc1cc(CN2CCOCC2)c(O)c(C2(C)CCCCC2)c1	14	4	7	5
CCOc1cc2[nH]c(=S)n(CC3CCCO3)c(=O)c2cc1OCC (configuration not stated)	22*	20	8	14
CCCn1c(SCC(=O)NC)nnc1C(C)C	-34	1	3	-2
COc1ccc(OC)c(C2C3=C(CCCC3=O)Nc3nc4ccccc4n32)c1 (configuration not stated)	-6	14	9	6
COC(=O)c1ccccc1NC(=O)c1cc2sccc2n1C	-5	3	-3	31*
COc1ccc(C(=O)NCCCn2ccnc2)cc1	3	2	1	10
CC(C)CCOP(=O)(c1ccc(N(C)C)cc1)C(O)c1ccccn1 (configuration not stated)	-1	5	-1	7
CCOc1ccc2[nH]c3c(N4CCN(c5ccccn5)CC4)ncnc3c2c1	69*	1	1	11
O=c1cc(-c2ccccc2)nc2nc(-c3ccccc3)[nH]n12	44*	11	6	10
COc1ccc2c(c1)CCc1c(C(=O)NCCCn3ccnc3)noc1-2	-4	4	4	36*
Cc1cc(C)n(CCc2nc3c4ccccc4nc(SCc4ccc(C#N)cc4)n3n2)n1	11	26*	6	7
Cc1cc(NC(=O)c2noc3c2CCc2ccccc2-3)n(-c2ccccc2)n1	14	11	17	59*
Cc1ccc(Cn2ncc3c(N4CCN(c5ccccc5C)CC4)ncnc32)cc1	22*	4	13	20
CCOC(=O)N1CC=C2C(C#N)=C(N)C(C#N)(C#N)[C@H](c3ccccc3OCC)[C@H]2C1	64*	4	6	10
CC(C)CN(CC(C)C)S(=O)(=O)N1CCC(C(=O)NCc2ccc(F)cc2)CC1	24*	9	8	16
CCn1c(SCC(=O)N2CCOCC2)nnc1-c1cccs1	-1	-4	21*	2
CCOc1cc(NC2CS(=O)(=O)CC2O)c(OCC)cc1NC(=O)c1ccccc1 (configuration not stated)	11	10	6	8
COc1ccc(-c2[nH]ncc2-c2cnn(-c3ccccc3)c2)c(O)c1	11	1	9	6
Cc1ccc(SCc2cn3c(C)csc3n2)cc1	3	-11	4	-8

High-throughput results as filed in PubChem BioAssay.
